Among all 5,600 compounds or so, about 780 (14%) were called active. Not shown: some 3% with an inconclusive outcome.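 Rule for the calls: active = mean signal decrease across replicates above about 35% based on untreated-well scatter, with enough replicates individually passing (limit read from the data); inconclusive = no rule stated though some were filed; inactive = the rest.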 The list is a sample of the results.

This assay can be described thus: NIH3T3 cell viability loss – cherry-pick, single point, cytotoxicity control for T. cruzi proliferation inhibitor project, confirmation (AID 651742).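 Note: 0% = median of neutral control wells and 100% = median of positive control wells.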 To be noted: NIH/3T3 viability, CellTiter-Glo ATP luminescence, 90 h; at 8.35 µM; active compounds read high. In general terms: ATP-based viability assays read luminescence as a measure of living cells.
As to `C/C=C/c1ccc([C@H]2[C@H](CO)N3CCCCN(C(=O)Cc4ccncc4)C[C@@H]23)cc1`, the cytotoxicity (signal decrease) was 11.1% (inactive).
Consider `COc1ccc(C#Cc2ccc([C@H]3[C@H](CO)N4CCCCN(C(=O)Cc5ccccc5)C[C@@H]34)cc2)cc1`, for which the cytotoxicity (signal decrease) was 58.2% (active).
`O=C(Cc1ccccn1)N1CCCCN2[C@@H](CO)[C@@H](c3ccc(C#Cc4ccccc4)cc3)[C@@H]2C1`: the cytotoxicity (signal decrease) was 33.5% (inactive).
For the compound `O=C(Cc1cccnc1)N1CCCCN2[C@@H](CO)[C@H](c3ccc(C#CC4CCCC4)cc3)[C@@H]2C1`, the cytotoxicity (signal decrease) was 23.3% (inactive).
The figure for `COc1ccc(-c2ccc([C@H]3[C@H](CO)N4CCCCN(C(=O)Cc5ccncc5)C[C@@H]34)cc2)cc1` is 17.6% (inactive).

These data come from PubChem BioAssay AID651742 (Broad Institute, 2012).
